Consider 13 compounds from PubChem BioAssay (Tox21).

More than one record can exist for a structure, and the calls need not agree. Active and inactive are the calls of the source. Unless noted, the call rests on the fitted dose curve; in most records, active means well fitted curve in the direction sought with a large enough effect in the repeat runs; inconclusive means weak or mixed curves; inactive means no such curve, though single readings can be large; an effect the other way counts as inactive or inconclusive.

A short description of test [1]: qHTS assay to identify small molecule antagonists of the glucocorticoid receptor (GR) signaling pathway - cell viability counter screen (AID 720693). Further: nearly all actives have a fitted effect of over 55% in size. For orientation: In qHTS, concentration-response curves come from the screen itself.
Test [2] in a line: qHTS assay for identifying genotoxic compounds that show differential cytotoxicity against isogenic chicken DT40 cell lines with known DNA damage response pathways - wild type cell line (AID 743012). Further: nearly all actives have a fitted effect of over 60% in size. Further: potency means the concentration at half of the fitted maximal effect. In a few lines:
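300 wt DT40 cells/well; cpd (DMSO) pintool-transferred after ~0.5 h at 37 C/5% CO2; 40 h incubation; CellTiter-Glo added, 30 min RT; luminescence read.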

Test [3] can be described thus: qHTS assay for identifying genotoxic compounds that show differential cytotoxicity against isogenic chicken DT40 cell lines with known DNA damage response pathways - Rev3 mutant cell line (AID 743014). Further: nearly all actives have a fitted effect of over 55% in size. Further: potency means the concentration at half of the fitted maximal effect.
Test [4] in a line: qHTS assay to identify small molecule antagonists of the androgen receptor (AR) signaling pathway - cell viability counter screen (AID 743033; further: nearly all actives have a fitted effect of over 45% in size).
The target in test [5] is Androgen receptor (Homo sapiens) (UniProt P10275). As to the kind of experiment: qHTS assay to identify small molecule antagonists of the androgen receptor (AR) signaling pathway (AID 743035; active means well fitted inhibition curve with a large enough effect in the signal ratio in the repeat runs, not every such curve was filed as active; inconclusive means weak or mixed curves, or effect the other way; inactive means no such curve, though single readings can be large or run the other way; the % refers to the signal ratio; further: potency means the concentration at half of the fitted maximal effect). In a few lines:
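In this cell-based reporter screen, compounds were tested in concentration series against R1881-activated HEK293 cells expressing beta-lactamase under UAS control; after 16 h at 37C, FRET substrate was added and fluorescence read 2 h later.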

Test [6] shares this target. The test can be described thus: qHTS assay to identify small molecule agonists of the androgen receptor (AR) signaling pathway (AID 743036; active means well fitted activation curve with a large enough effect in the signal ratio in the repeat runs, with a control signal flat, not every such curve was filed as active; inconclusive means weak or mixed curves, or effect the other way; inactive means no such curve, though single readings can be large or run the other way; the % refers to the signal ratio). In a few lines:
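Screening used 2,000 AR-bla HEK293 cells per well, treated 16 h at 37C with test compounds in DMSO alongside positive and DMSO-only controls; beta-lactamase activity was then read by LiveBLAzer B/G FRET fluorescence after 2 h at room temperature.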

The target is the same in test [7]. As to the kind of experiment: qHTS assay to identify small molecule agonists of the androgen receptor (AR) signaling pathway using the MDA cell line (AID 743040; further: nearly all actives have a fitted effect of over 20% in size). In a few lines: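 Luciferase agonist assay: 16 h compound exposure at 37C without CO2 in MDA-kb2 AR-luc cells, whose MMTV promoter responds to both AR and GR. Luminescence measured after 30 min room-temperature incubation with ONE-Glo.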

Test [8] can be described thus: qHTS assay to identify small molecule antagonists of the androgen receptor (AR) signaling pathway using the MDA cell line - cell viability counter screen (AID 743041; further: nearly all actives have a fitted effect of over 45% in size). In a few lines: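 Viability read by CellTiter-Fluor fluorescence in the same wells as the antagonist screen, added after 15.5 h of a 16 h, 37C exposure. Human breast carcinoma MDA-kb2 AR-luc cells, compounds co-dosed with agonist R1881.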

Test [9] has as its target Androgen receptor (Homo sapiens) (UniProt P10275). The test can be described thus: qHTS assay to identify small molecule antagonists of the androgen receptor (AR) signaling pathway using the MDA cell line (AID 743042; further: nearly all actives have a fitted effect of over 55% in size). In a few lines: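 Antagonist mode: compounds plus R1881 agonist added to MDA-kb2 AR-luc cells, incubated 16 h at 37C. Luciferase reporter luminescence quantified, with multiplexed CellTiter-Fluor readout for cell viability.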

Test [10] is described as follows: qHTS assay to identify small molecule antagonists of the thyroid receptor (TR) signaling pathway (AID 743065). Further: nearly all actives have a fitted effect of over 55% in size. Further: potency means the concentration at half of the fitted maximal effect. In a few lines:
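Antagonism measured as loss of luciferase signal in GH3 cells stably carrying a TRE-luciferase reporter, co-treated with compound and T3 (1 nM final) for 23.5 h at 37 C. Viability was read in the same well by CellTiter-Fluor.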

Test [11] has as its system thyroid hormone receptor (rat, GH3 cells). The test can be described thus: qHTS assay to identify small molecule agonists of the thyroid receptor (TR) signaling pathway (AID 743066; calls by dose curve).
Test [12] is described as follows: qHTS assay to identify small molecule antagonists of the estrogen receptor alpha (ER-alpha) signaling pathway - cell viability counter screen (AID 743074; calls by dose curve;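 further: HEK293 cells carrying ER-alpha-UAS-bla reporter stimulated with 17beta-estradiol; nearly all actives have a fitted effect of over 45% in size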).
A short description of test [13]: qHTS assay to identify small molecule antagonists of the estrogen receptor alpha (ER-alpha) signaling pathway using the BG1 cell line - cell viability counter screen (AID 743081).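 Further: compound given together with 17beta-estradiol as the ER stimulus; series mostly up to about 70 µM; nearly all actives have a fitted effect of over 45% in size.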
For the next test, the target named is Aromatase (Homo sapiens) (UniProt P11511). As to the kind of experiment: qHTS assay to identify aromatase inhibitors (AID 743083).
The nature of test [14]: qHTS assay for identifying genotoxic compounds that show differential cytotoxicity against isogenic chicken DT40 cell lines with known DNA damage response pathways - Rad54/Ku70 mutant cell line (AID 743015). Further: nearly all actives have a fitted effect of over 60% in size. Further: potency means the concentration at half of the fitted maximal effect.
A short description of test [15]: qHTS assay to identify small molecule antagonists of the thyroid receptor (TR) signaling pathway - cell viability counter screen (AID 743064). Further: nearly all actives have a fitted effect of over 50% in size. Further: potency means the concentration at half of the fitted maximal effect. In short, it runs like this:
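Viability of T3-stimulated (1 nM final) GH3.TRE-Luc cells is measured by CellTiter-Fluor fluorescence after 23.5 h compound exposure at 37 °C plus 30 min reagent incubation.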

Test [16] has as its target Estrogen receptor (Homo sapiens) (UniProt P03372). The test can be described thus: qHTS assay to identify small molecule antagonists of the estrogen receptor alpha (ER-alpha) signaling pathway (AID 743069; active means well fitted curve in the direction sought with a large enough effect in the signal ratio in the repeat runs, not every such curve was filed as active; inconclusive means weak or mixed curves, or effect the other way; inactive means no such curve, though single readings can be large or run the other way; the % refers to the signal ratio; further: potency means the concentration at half of the fitted maximal effect). In short, it runs like this:
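Antagonist mode: compounds in DMSO were co-added with 17beta-estradiol to ER-alpha-bla HEK293 cells (2% charcoal-stripped serum) and left 18 h at 37C. Reporter inhibition was measured as FRET fluorescence after 2 h LiveBLAzer substrate at room temperature.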

Test [17] shares this target. As to the kind of experiment: qHTS assay to identify small molecule agonists of the estrogen receptor alpha (ER-alpha) signaling pathway (AID 743075; calls by dose curve;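 further: HEK293 GripTite cells with ER-alpha and UAS-driven beta-lactamase reporter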).
Test [18] shares this target. The test can be described thus: qHTS assay to identify small molecule agonists of the estrogen receptor alpha (ER-alpha) signaling pathway using the BG1 cell line (AID 743079). Further: nearly all actives have a fitted effect of over 20% in size. Further: potency means the concentration at half of the fitted maximal effect.
Test [19] in a line: qHTS assay to identify small molecule antagonists of the estrogen receptor alpha (ER-alpha) signaling pathway using the BG1 cell line (AID 743080; calls by dose curve;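 further: BG1 cells stimulated with 17beta-estradiol alongside compound; series mostly up to about 70 µM; nearly all actives have a fitted effect of over 25% in size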). In a few lines:
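BG1Luc4E2, endogenous ER-alpha, 4xERE-luc; 5 d charcoal-stripped FBS, phenol red free; 24 h plating; cpd + 17beta-estradiol 21.5 h, 37 C/5% CO2; CellTiter-Fluor viability 30 min, then ONE-Glo luciferase 30 min RT.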

Chain of Androgen receptor (Homo sapiens) (P10275 whole entry, looked up): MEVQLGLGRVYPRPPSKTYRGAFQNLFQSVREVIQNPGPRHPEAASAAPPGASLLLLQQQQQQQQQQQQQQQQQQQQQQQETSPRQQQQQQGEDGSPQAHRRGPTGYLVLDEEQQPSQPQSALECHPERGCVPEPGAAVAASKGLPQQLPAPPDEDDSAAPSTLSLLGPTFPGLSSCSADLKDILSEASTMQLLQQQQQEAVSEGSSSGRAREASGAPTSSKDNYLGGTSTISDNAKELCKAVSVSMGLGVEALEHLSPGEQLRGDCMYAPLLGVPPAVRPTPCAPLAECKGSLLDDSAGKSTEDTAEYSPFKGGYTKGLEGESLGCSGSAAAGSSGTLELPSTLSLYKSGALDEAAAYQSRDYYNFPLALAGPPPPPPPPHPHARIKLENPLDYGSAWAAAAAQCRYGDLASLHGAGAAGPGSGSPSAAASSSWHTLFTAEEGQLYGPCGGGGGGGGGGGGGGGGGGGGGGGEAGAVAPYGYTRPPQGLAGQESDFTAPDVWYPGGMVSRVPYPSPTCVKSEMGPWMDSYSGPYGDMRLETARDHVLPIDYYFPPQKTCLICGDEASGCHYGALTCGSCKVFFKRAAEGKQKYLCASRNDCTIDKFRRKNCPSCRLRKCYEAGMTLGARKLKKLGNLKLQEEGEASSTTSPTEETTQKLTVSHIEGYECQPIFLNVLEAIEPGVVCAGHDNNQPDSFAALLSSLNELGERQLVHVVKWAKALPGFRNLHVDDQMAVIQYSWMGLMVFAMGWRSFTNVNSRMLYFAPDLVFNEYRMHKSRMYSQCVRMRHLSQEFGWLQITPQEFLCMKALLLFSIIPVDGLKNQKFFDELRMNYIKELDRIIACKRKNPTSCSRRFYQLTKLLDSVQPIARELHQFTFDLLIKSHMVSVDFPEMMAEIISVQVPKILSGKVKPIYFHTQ
Chain of Estrogen receptor (Homo sapiens) (P03372 whole entry, looked up): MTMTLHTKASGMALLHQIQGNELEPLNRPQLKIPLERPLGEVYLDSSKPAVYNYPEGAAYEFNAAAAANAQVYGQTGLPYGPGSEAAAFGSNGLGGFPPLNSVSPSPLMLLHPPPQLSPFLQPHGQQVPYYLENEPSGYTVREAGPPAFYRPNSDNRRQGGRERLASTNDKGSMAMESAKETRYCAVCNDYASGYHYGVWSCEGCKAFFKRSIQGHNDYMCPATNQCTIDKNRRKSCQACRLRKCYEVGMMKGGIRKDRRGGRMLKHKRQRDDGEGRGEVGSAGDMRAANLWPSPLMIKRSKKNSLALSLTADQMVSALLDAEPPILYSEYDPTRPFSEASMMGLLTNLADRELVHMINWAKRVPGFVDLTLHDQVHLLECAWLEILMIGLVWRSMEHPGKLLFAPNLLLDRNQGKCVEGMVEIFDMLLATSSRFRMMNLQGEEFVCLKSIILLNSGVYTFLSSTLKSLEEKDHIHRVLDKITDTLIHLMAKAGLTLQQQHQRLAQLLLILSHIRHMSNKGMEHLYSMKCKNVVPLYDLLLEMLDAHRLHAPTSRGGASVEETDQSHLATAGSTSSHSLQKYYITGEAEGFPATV
Chain of Aromatase (Homo sapiens) (P11511 whole entry, looked up): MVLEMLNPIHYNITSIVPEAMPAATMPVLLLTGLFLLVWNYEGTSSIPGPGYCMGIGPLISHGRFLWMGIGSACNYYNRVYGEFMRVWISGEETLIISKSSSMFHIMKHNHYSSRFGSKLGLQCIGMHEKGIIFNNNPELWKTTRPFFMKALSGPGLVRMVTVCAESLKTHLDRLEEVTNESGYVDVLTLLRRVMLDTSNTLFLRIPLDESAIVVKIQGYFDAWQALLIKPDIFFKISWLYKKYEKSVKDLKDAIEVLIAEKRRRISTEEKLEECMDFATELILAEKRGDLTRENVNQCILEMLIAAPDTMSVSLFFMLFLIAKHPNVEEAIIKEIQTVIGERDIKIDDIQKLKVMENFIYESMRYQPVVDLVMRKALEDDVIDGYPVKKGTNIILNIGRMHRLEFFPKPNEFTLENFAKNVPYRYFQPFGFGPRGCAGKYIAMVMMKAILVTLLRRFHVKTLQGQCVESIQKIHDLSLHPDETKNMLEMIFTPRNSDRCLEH

`CCCCCCCC/C=C\CCCCCCCC(N)=O`: the Potency result in test [1], in test [2], in test [3], in test [4], in test [5] and in test [7] was “inactive” throughout. For the same compound, the Potency result (in test [8]; in test [9]; in [10]; in [11]; in [13]; in the test with Aromatase (Homo sapiens)) was “inactive” throughout. Also, the outcome in test [6] and in [12] was inactive.
For `COc1cc(C(C)(C)C)c(O)c(C(C)(C)C)c1`, the Potency result in [1], in [4], in test [8], in test [11] and in test [13] was “inactive” each time. Moreover, the Potency in test [2] is 38.6 µM (active); in [3], 27.3 µM (active); in [14], 30.6 µM (active). For the same compound, in test [12], the compound was called inactive.
As for `CCCCCCc1ccc(N)cc1`, the Potency entry in test [1], in test [7], in test [8], in test [9], in [15] and in test [11] was “inactive” each time. For the same compound, the Potency result in [17] and in test [13] was “inactive” in each case. In addition, the Potency in test [2] is 19.3 µM (active); in test [3], 34.4 µM (active); in [14], 43.3 µM (active); in test [5] it was 24.5 µM (active); in [10], 30.6 µM (active); in test [16], 15.5 µM [inconclusive] (active). In addition, in test [18], the Potency is 21.7 µM (active). Further, the compound was called inactive in test [6] and in test [12].
As to `CC(C)NCC(O)c1cc(O)cc(O)c1` (stereo unspecified), the Potency entry in test [1], in test [2], in test [3], in test [14], in [4] and in test [8] was “inactive” in each case. Further, the Potency entry (in test [13]; with Aromatase (Homo sapiens)) was “inactive” each time. The call in test [12] was inactive.
On to `Cc1ccc2c(ccc3ccccc32)c1`, for which the Potency result in test [1], in test [2], in [3], in test [14], in test [4] and in test [8] was “inactive” in each case. Also, the Potency result (in test [17]; in test [13]; with Aromatase (Homo sapiens)) was “inactive” throughout. Also, the call in [12] was inactive.
In the case of `O=[N+]([O-])c1cc[n+]([O-])cc1`, the Potency result in test [1], in test [3], in [14], in [7], in test [8] and in [9] was “inactive” throughout. Further, the Potency result in [11], in [17] and in test [13] was “inactive” in each case. In addition, the Potency in [2] is 15.4 µM (active). Besides, the compound was called inactive in [12].
On to `CC(C(=O)O)c1ccc(-c2ccccc2)c(F)c1` (stereo unspecified), for which the Potency entry in [1], in test [2], in test [3], in test [4], in test [8] and in [15] was “inactive” throughout. For the same compound, the Potency entry in test [10], in test [11], in [16], in [17], in [19] and in [13] was “inactive” in each case. In the test with Aromatase (Homo sapiens), the Potency entry was “inactive”. Besides, the compound was classed as inactive in test [12]. Further, the Potency in test [18] is 4.52 µM (active) and inactive.
With `CC(=O)c1ccc2c(c1)[C@H](NC(=O)c1ccc(F)cc1)[C@@H](O)C(C)(C)O2`, the Potency result in test [1], in [2], in test [3], in [14], in test [4] and in test [8] was “inactive” each time. Moreover, the Potency result (in [10]; in [11]; in [13]; with Aromatase (Homo sapiens)) was “inactive” in each case. In addition, the call in test [12] was inactive.
As to `CN1CCN(C2=Nc3ccccc3Sc3ccc(Cl)cc32)CC1`, the Potency entry (in test [1]; in test [7]; in test [8]; in test [9]; in [13]; in the test with Aromatase (Homo sapiens)) was “inactive” in each case. Also, the Potency in test [2] is 8.41 µM (active); in test [3], 6.68 µM (active); in test [14], 10.6 µM (active); in test [15] it was 13.3 µM (active). Also, the call in test [12] was inactive.
Take `O=S1(=O)c2cccc3cccc(c23)N1CCCN1CCN(c2ccc(F)cc2)CC1`: the Potency entry in [1], in test [4], in test [15], in test [11], in test [17] and in test [13] was “inactive” throughout. For the same compound, the Potency result in the test with Aromatase (Homo sapiens) is “inactive”. Further, the Potency in test [2] is 18.8 µM (active); in [3], 23.7 µM (active); in [14] it was 23.7 µM (active).
Take `CCCCCCCCC(CO)CCCCCC` (stereo unspecified): the Potency entry in test [1], in test [2], in test [3], in [4], in test [8] and in test [15] was “inactive” in each case. The Potency entry in [10], in [11], in [16], in test [17], in test [18] and in test [19] was “inactive” throughout. In addition, the Potency result (in test [13]; with Aromatase (Homo sapiens)) was “inactive” throughout. Besides, the compound was classed as inactive in test [12].
Regarding `CC(=O)OC/C=C/c1ccccc1`, the Potency entry in test [1], in [2], in test [3], in test [14], in test [4] and in test [8] was “inactive” each time. Besides, the Potency result (in test [10]; in [11]; in test [13]; with Aromatase (Homo sapiens)) was “inactive” in each case. In addition, the call in [12] was inactive.
Take `CN(C)CC/C=C1\c2ccccc2COc2ccccc21`: the Potency entry (in [1]; in [7]; in test [8]; in test [9]; in [13]; with Aromatase (Homo sapiens)) was “inactive” each time. In addition, the Potency in [2] is 29.8 µM (active); in test [3], 26.6 µM (active); in test [14], 29.8 µM (active); in test [15], 13.3 µM (active); in test [10], 23.7 µM (active). The compound was classed as inactive in test [6] and in test [12].
